In PubChem BioAssay AID624078 (Southern Research Specialized Biocontainment Screening …, 2012):
Results with a measured potency or affinity are listed apart. The source made the active and inactive calls. How the calls were made is not given here.

Test: viability of BHK-21 cells – cell-based, secondary screen, cytotoxicity control for flavivirus guanylyltransferase probe project (AID 624078)

Cn1c(=O)c2[nH]c(-c3ccccc3)c(O)c2n(C)c1=O
outcome: inactive
